{"source": "PubChem BioAssay AID651636", "about": "(Sanford-Burnham Center for Chemical Genomics, 2012)", "note": "Hit rate of the full screen: of about 360,000 compounds, about 3,000 (0.83%) were called active. The list comes from a sample in which actives are over-represented; it also holds similar structures and randomly drawn compounds. Unmarked numbers belong to inactive results. No stated cut-off is given here; in the data, active means inhibition above about 38%; inactive means the rest."}
{"biological_target": "G-protein coupled receptor 183 (Homo sapiens) (UniProt P32249)", "sequence (P32249 whole entry, looked up, the tested form may be a part)": "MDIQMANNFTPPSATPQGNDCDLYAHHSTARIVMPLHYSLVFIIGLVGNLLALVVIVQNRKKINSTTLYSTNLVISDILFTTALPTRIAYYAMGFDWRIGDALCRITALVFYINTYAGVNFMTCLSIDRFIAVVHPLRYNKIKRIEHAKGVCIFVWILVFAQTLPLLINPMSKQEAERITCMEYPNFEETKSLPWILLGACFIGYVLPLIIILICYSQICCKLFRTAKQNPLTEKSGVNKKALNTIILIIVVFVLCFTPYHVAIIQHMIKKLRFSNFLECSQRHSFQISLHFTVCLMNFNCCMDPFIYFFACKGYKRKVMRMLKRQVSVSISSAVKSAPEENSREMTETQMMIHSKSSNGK", "assay": "blockers of oxysterol-driven EBI2 arrestin signaling – cell-based, luminescence, 7a,25-OHC stimulation, uHTS, primary screen (AID 651636);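 further: enzyme fragment complementation signal reports receptor beta-arrestin coupling in cells; 0% = agonist plus DMSO wells and 100% = wells without agonist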", "details": "EBI2 beta-arrestin recruitment, 7a,25-OHC stimulated, at 5 µM, stronger effect = higher value"}
{"smiles": "O=C(NCC(O)c1ccc([N+](=O)[O-])cc1)C1CCCCC1", "note": "(stereo unspecified)", "inhibition": "19.3%"}
{"smiles": "COc1ccc(CCNC(=O)CN(c2ccccc2)S(=O)(=O)c2ccccc2)cc1", "inhibition": "-2.04%"}
{"smiles": "COc1ccccc1CNC(=O)C1Cc2ccccc2C(=O)O1", "note": "(stereo unspecified)", "inhibition": "-4.46%"}
{"smiles": "O=C(O)C1CC=CCC1C(=O)NCCc1ccccc1", "note": "(stereo unspecified)", "inhibition": "-5.64%"}
{"smiles": "CC1(C(=O)NCc2ccccc2)CSCC(=O)N1CCCn1ccnc1", "note": "(stereo unspecified)", "inhibition": "4.35%"}
{"smiles": "O=C(/C=C/c1cccc([N+](=O)[O-])c1)OCC(=O)N1CCOCC1", "inhibition": "1.92%"}
{"smiles": "CCCCC[C@H](C)N1C[C@@H](COCc2ccccc2)Oc2cc(N3CC[C@@H](N(C)C)C3)ccc2S1(=O)=O", "inhibition": "1.65%"}
{"smiles": "Cc1ccccc1N1CC(C(=O)Nc2ccc(S(=O)(=O)N3CCCC3)cc2)CC1=O", "note": "(stereo unspecified)", "inhibition": "7.48%"}
{"smiles": "COC1=C/C(=C/c2c(N)n3nc(CC(=O)N4CCOCC4)sc3nc2=O)C=CC1=O", "inhibition": "-0.898%"}
{"smiles": "O=C(NCCN1C(=O)S/C(=C\\c2cccnc2)C1=O)c1ccc(S(=O)(=O)N2CCCC2)cc1", "inhibition": "-1.14%"}
{"smiles": "COc1cc(NC(=O)COC(=O)CSc2ccc3ccccc3c2)c(C)cc1[N+](=O)[O-]", "inhibition": "-6.04%"}
{"smiles": "Cc1cccn2c(=O)c3cc(C(=O)NC4CCCCC4)sc3nc12", "inhibition": "8.11%"}
{"smiles": "O=C1C=C(c2cc(C(F)(F)F)cc(C(F)(F)F)c2)C[C@@H](c2ccc3c(c2)OCO3)C1", "inhibition": "14%"}
{"smiles": "CCCc1nc2ccccc2c(C(=O)OCc2nnc(-c3cc(OC)c(OC)c(OC)c3)o2)c1CC", "inhibition": "51.2% (active)"}
{"smiles": "COC(=O)CNC(=O)C(CCSC)NC(C)=O", "note": "(stereo unspecified)", "inhibition": "5.29%"}
{"smiles": "CCOc1ccc(-c2noc(CCC(=O)NC3CCCC3)n2)cc1OC", "inhibition": "8.53%"}
{"smiles": "CCOC(=O)C1CCCN(C(=O)Cn2ncc3c(=O)oc4ccc(C)cc4c32)C1", "note": "(stereo unspecified)", "inhibition": "-3.84%"}
{"smiles": "N=C1C(=O)OCC1c1ccccc1NC(=O)CN1CCCCC1", "note": "(stereo unspecified)", "inhibition": "-2.7%"}
{"smiles": "CCn1c(SCC(=O)NNC(=O)c2ccc(OC)cc2)nnc1C(C)C", "inhibition": "12.9%"}
{"smiles": "COc1ccc(/C=C/C(=O)c2cc(Br)ccc(=O)c2O)cc1", "inhibition": "-0.626%"}
{"smiles": "COc1ccc(N2C(=O)C(O)C2c2ccc(C)cc2)cc1", "note": "(stereo unspecified)", "inhibition": "-10.7%"}
{"smiles": "Cc1c(CN2CCCC(C(=O)c3cccc(Cl)c3)C2)c(=O)n(-c2ccccc2)n1C", "note": "(stereo unspecified)", "inhibition": "5.82%"}
{"smiles": "Cc1cccc(-c2nc3c(c(SCC(=O)N4CCOCC4)n2)CCCC3)c1", "inhibition": "4.2%"}
{"smiles": "O=C1/C(=C\\c2ccc(O)cc2)CCC1CNc1ccc(Cl)cc1", "note": "(stereo unspecified)", "inhibition": "20.4%"}
{"smiles": "Cc1cc2nc3n(c2cc1C)CC1CC(C(=O)NCCC(C)C)N(C)C31", "note": "(stereo unspecified)", "inhibition": "6.24%"}
{"smiles": "CC(=O)c1ccc(OCC(O)CN2CCN(S(=O)(=O)c3cccc(Br)c3)CC2)cc1", "note": "(stereo unspecified)", "inhibition": "40.3%"}
{"smiles": "COc1ccc(OC)c(C(=O)c2coc3ccc(O)c(CN4CCOCC4)c23)c1", "inhibition": "37% (active)"}
{"smiles": "COc1ccc(C(C(=O)NC2CCCCC2)N(C(=O)c2snc(C(N)=O)c2N)c2ccccc2OC)cc1", "note": "(stereo unspecified)", "inhibition": "48.7% (active)"}
{"smiles": "Cc1cccc(OCC(O)CN2CCN(S(=O)(=O)c3ccc(C)cc3C)CC2)c1", "note": "(stereo unspecified)", "inhibition": "54.6% (active)"}
{"smiles": "CCOc1ccc(CCN2C(=O)C(=O)N([C@@H](CC(C)C)CN3CCC[C@H]3CN3C(=O)C(=O)NC[C@@H]3Cc3ccccc3)C[C@@H]2CC(C)C)cc1", "inhibition": "-13.2%"}
{"smiles": "COc1ccc(O)c(/C=N/N=C/c2cccc([N+](=O)[O-])c2)c1", "inhibition": "1.28%"}
{"smiles": "COc1cccc(NC(=O)CC2C(=O)NCCN2C(=S)Nc2ccc(F)cc2)c1", "note": "(stereo unspecified)", "inhibition": "9.02%"}
{"smiles": "CC(C)(C)C(=O)Nc1cccc(-c2ccc[nH]2)n1", "inhibition": "-1.86%"}
{"smiles": "CCc1nn(CCCC(=O)NC(C)c2ccccc2)c(=O)c2cc3occc3n12", "note": "(stereo unspecified)", "inhibition": "-11%"}
{"smiles": "COc1ccc(N2CCN(c3ccc([N+](=O)[O-])nc3)CC2)cc1", "inhibition": "6.82%"}
{"smiles": "Nc1ccn(CC(=O)N2CCN(c3ccccn3)CC2)c(=O)n1", "inhibition": "-9.67%"}
{"smiles": "CC(=O)c1ccc(S(=O)(=O)Nc2ccc(-c3ccc4nncn4n3)cc2)cc1", "inhibition": "6.72%"}
{"smiles": "Cc1cccc(C)c1NC(=O)CN1CCN(c2ccc(F)cc2)CC1", "inhibition": "0.0279%"}
{"smiles": "CCN1CCN(c2ccc([N+](=O)[O-])cc2C(=O)c2ccc(Cl)cc2)CC1", "inhibition": "8.05%"}
{"smiles": "CCOC(=O)c1cc(-c2nnc(-c3cc(OC)c(OC)c(OC)c3)o2)c(C)nc1C", "inhibition": "-9%"}
{"smiles": "CCC1Nc2ncnc(N3CCN(c4ccccc4)CC3)c2N(Cc2ccc(Cl)cc2)C1=O", "note": "(stereo unspecified)", "inhibition": "68.8% (active)"}
{"smiles": "C/C(=N/NC(=O)CN1CCN(S(=O)(=O)c2ccc(Br)cc2)CC1)c1ccncc1", "inhibition": "6.8%"}
{"smiles": "Oc1ccc2ccccc2c1N=Nc1nccs1", "inhibition": "58.9% (active)"}
{"smiles": "CC(C)c1cc(Cn2c3ccccc3c(=O)n2C(C)Cn2cc(C3CC3)nn2)on1", "note": "(stereo unspecified)", "inhibition": "-7.98%"}
{"smiles": "CC1(C)NC(=O)N(CC(=O)Nc2ccc(-c3ccccc3)cc2)C1=O", "inhibition": "-7.07%"}
{"smiles": "O=C(c1cc2ccccc2s1)N1CCN(c2ccccn2)CC1", "inhibition": "60.8% (active)"}
{"smiles": "CN(C)S(=O)(=O)c1cccc(NC(=O)COc2ccc3ccccc3c2)c1", "inhibition": "8.2%"}
{"smiles": "CC(C)CCNC(=O)CCNS(=O)(=O)c1ccc(Cl)cc1", "inhibition": "-4.48%"}
{"smiles": "O=C(O)C1=C(C(=O)O)C2CCC1C2", "inhibition": "6.95%"}
{"smiles": "COc1ccc(N(CCC(=O)NCCc2ccccc2)S(=O)(=O)c2ccc(C)cc2C)cc1", "inhibition": "9.4%"}
{"smiles": "COc1cccc(NC(=O)Cn2c3ccc(F)cc3c3nc4n(c(=O)c32)CCS4)c1", "inhibition": "80.8% (active)"}
